According to PubChem BioAssay:
Calls of active or inactive are those of the source. Unless noted, the rule behind the calls is not given here.

Experiments:
[1] = test system: Wnt5a (protein binding on small-molecule microarray); test: Wnt5a binders on small-molecule microarray, primary screen, biophysical, 635/667 nm fluorescence (AID 1142); conditions: 635 nm fluorescence, higher = more signal;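 note: fluorescence read at 667 nm with signal to noise per printed feature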
[2] = cell viability in Huh7 cells, primary screen, cytotoxicity control for HCV replication inhibitor project, CellTiter-Glo luminescence, basal, 48 h (AID 1143); conditions: Huh7 HCV replicon, higher = more signal, called active from +8 up or from −8 down;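 note: Huh7 hepatoma cells carrying a hepatitis C replication reporter with no stimulus; test concentration not given here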
[3] = P. aeruginosa biofilm formation inhibitors, primary screen, PAO1 strain, BacTiter-Glo luminescence, LB-PBS (AID 1144); conditions: 12 h, higher = more signal
[4] = CREB reporter modulators without forskolin, primary screen, cell-based, PC12, CRE-LacZ reporter, unstimulated (AID 1145); conditions: no forskolin, luminescence, 4.5 h, higher = more signal, called active from +8 up or from −8 down
[5] = CREB reporter modulators under forskolin, primary screen, cell-based, PC12, CRE-LacZ reporter, forskolin-stimulated (AID 1146); conditions: luminescence, 4.5 h, higher = more signal, called active from +8 up or from −8 down;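 note: PC12 cells with 6xCRE LacZ reporter stimulated by forskolin 10 µM; beta-galactosidase reporter signal reflecting CREB driven transcription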
[6] = biological target: Streptavidin (Streptomyces avidinii) (UniProt P22629); test: streptavidin binders on small-molecule microarray, primary screen, artefact control for SMM compound annotation, biophysical, 635/667 nm fluorescence (AID 1147); conditions: streptavidin binding, higher = more signal;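 note: signal reflects streptavidin binding to arrayed compounds as a control protein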
Sequence of Streptavidin (Streptomyces avidinii) (P22629 whole entry, looked up): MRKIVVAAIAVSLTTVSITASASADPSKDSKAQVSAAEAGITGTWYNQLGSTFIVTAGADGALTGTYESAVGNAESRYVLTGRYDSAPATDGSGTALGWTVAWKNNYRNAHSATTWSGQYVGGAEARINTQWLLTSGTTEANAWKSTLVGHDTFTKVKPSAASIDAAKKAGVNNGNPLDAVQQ

[7] = small-molecule binders of probe aInhba, primary screen, biochemical, small-molecule microarray, 635/667 nm fluorescence (AID 1148); conditions: higher = more signal;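 note: score merges 667nm spot fluorescence with signal-to-noise for antibody binding to printed compounds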
[8] = biological target: Torsin-1A (Homo sapiens) (UniProt O14656); test: torsin A binders from cell lysate, primary screen, small-molecule microarray, wild-type, 635/667 nm (AID 1149); conditions: COS7 hTOR1A-WT lysate, 635 nm fluorescence, higher = more signal
Sequence of Torsin-1A (Homo sapiens) (O14656 whole entry, looked up): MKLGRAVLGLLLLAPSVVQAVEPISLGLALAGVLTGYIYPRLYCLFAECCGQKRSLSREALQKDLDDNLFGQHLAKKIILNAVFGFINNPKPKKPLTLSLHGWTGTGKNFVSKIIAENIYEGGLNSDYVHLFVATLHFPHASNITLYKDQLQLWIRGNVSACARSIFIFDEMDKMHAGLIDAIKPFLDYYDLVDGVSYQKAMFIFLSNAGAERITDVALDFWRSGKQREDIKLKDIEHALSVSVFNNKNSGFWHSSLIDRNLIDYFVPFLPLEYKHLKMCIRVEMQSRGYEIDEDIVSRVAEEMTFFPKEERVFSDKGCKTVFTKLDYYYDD

[9] = biological target: Torsin-1A (Homo sapiens) (UniProt O14656); test: small-molecule binders of mutant TOR1A in lysate, primary screen, cell lysate, small-molecule microarray, COS7 lysate, 635/667 nm fluorescence (AID 1150); conditions: COS7 hTOR1A mutant lysate, 635 nm fluorescence, higher = more signal;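 note: score pools 667 nm emission and signal to noise measuring lysate protein binding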
[10] = test system: Sonic hedgehog protein (Shh); test: small-molecule binders of Shh protein, primary screen, biochemical, small-molecule microarray, 635/667 nm fluorescence (AID 1151); conditions: small-molecule microarray binding, 635 nm fluorescence; higher = more signal;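 note: Shh protein binding to compounds spotted on small-molecule microarray slides; score combines spot fluorescence intensity with signal-to-noise across triplicate slides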

| Compound | composite z-score [1] | z-score [2] | z-score [3] | z-score [4] | z-score [5] | composite z-score [6] | composite z-score [7] | composite z-score [8] | composite z-score [9] | composite z-score [10] |
| --- | --- | --- | --- | --- | --- | --- | --- | --- | --- | --- |
| O=C1C2=CC[C@H]3C(=O)N(Cc4ccccc4)C(=O)[C@H]3[C@H]2[C@H](O)[C@@H]2O[C@H]12 | -0.134 | -6.84 (inactive) | 0.252 (inactive) | 0.518 (inactive) | 25 (active) | -0.0955 | -0.128 | 0.367 | 0.216 | -0.575 |
| CO[C@H]1COC(=O)CC=C[C@@H](C)COC(=O)[C@H]2CCCN2C(=O)CC=C[C@H]1C | 0.203 | 0.0653 (inactive) | 0.106 (inactive) | -0.837 (inactive) | -1.05 (inactive) | -0.547 | -0.108 | 2.24 | 2.95 | 1.79 |
| COc1ccc(OC[C@@H]2CC3[C@@H](c4ccc(Br)cc4)[C@H](C)CC[C@H]3C(=O)O2)cc1 (stereo not given in full) | -0.223 | -0.513 (inactive) | -0.12 (inactive) | 1.9 (inactive) | -0.462 (inactive) | 0.0139 | -0.202 | 0.327 | 0.832 | 0.391 |
| O=C1[C@H]2[C@H]3[C@H](O)[C@H](O)CC(=NOC[C@@H](O)COCc4ccco4)[C@@H]3CC[C@H]2C(=O)N1C1CCCCC1 | 0.124 | -0.234 (inactive) | 0.321 (inactive) | 3.23 (inactive) | 0.148 (inactive) | -0.256 | -0.195 | 3.38 | 1.25 | 1.94 |
| CO[C@@H]1C=CCC(=O)N[C@@H](C)C(=O)OC[C@@H](NS(=O)(=O)c2ccc(C)cc2)[C@H](C)C=CCC(=O)OC[C@H]1C | -0.0979 | -1.03 (inactive) | 0.225 (inactive) | 0.155 (inactive) | -1.23 (inactive) | -0.536 | -0.304 | 0.527 | 0.514 | 1.08 |
| C#CCCCON=C1C[C@@H](O)[C@@H](O)[C@@H]2[C@@H]3C(=O)N(C4CCCCC4)C(=O)[C@@H]3CC[C@@H]12 | -0.0633 | 0.0192 (inactive) | -0.356 (inactive) | 1.78 (inactive) | -0.0263 (inactive) | -0.383 | -0.286 | -0.0195 | -0.336 | 0.353 |
| CCOC(=O)[C@H](Cc1ccccc1)NC(=O)CCC1CC(OC(=O)NCCc2ccc(F)cc2)CC2(CCCC(COC(=O)NCCC(C)C)O2)O1 (stereo not given in full) | 0.446 | 0.0118 (inactive) | -0.275 (inactive) | 1.09 (inactive) | 0.956 (inactive) | 0.496 | -0.183 | 0.0817 | 0.34 | 1.68 |
| COC(=O)CC=C[C@@H](C)[C@@H](C=NOC(C)CN1CCCCc2nc(C)c(C)cc21)OC (stereo not given in full) | 0.263 | -0.211 (inactive) | 0.763 (inactive) | 1.41 (inactive) | 0.802 (inactive) | 0.405 | -0.239 | 3.19 | 2.65 | 1.79 |
| COC(=O)[C@@H]1CC[C@H](C)[C@@H](c2ccc(Br)cc2)N1 | 0.224 | 0.336 (inactive) | -0.984 (inactive) | 0.372 (inactive) | -0.257 (inactive) | 0.0708 | 0.0705 | 0.387 | 0.0795 | -0.0173 |
| CC(CCC(=O)OC[C@H]1O[C@H](C#Cc2ccccc2)C=C[C@@H]1Oc1ccc(C)cc1)=NO[C@H](C)c1cn([C@@H]2COC[C@H]2O)nn1 | -0.0352 | -0.783 (inactive) | -0.763 (inactive) | 3.17 (inactive) | -0.0087 (inactive) | 0.197 | -0.101 | 0.587 | 0.326 | 0.39 |
| COC(=O)[C@H](C)NC(=O)CCC1CC(OC(=O)NCCc2ccc(F)cc2)CC2(CCCC(COC(=O)NCc3ccccc3)O2)O1 (stereo not given in full) | 0.101 | -0.455 (inactive) | -0.035 (inactive) | 0.199 (inactive) | 0.833 (inactive) | 0.848 | -0.0209 | 0.257 | 0.477 | 1.25 |
| CCOC(=O)[C@H](Cc1ccccc1)NC(=O)CCC1CC(OC(=O)NCc2cccc3ccccc23)CC2(CCCC(COC(=O)NCc3ccc4c(c3)OCO4)O2)O1 (stereo not given in full) | 0.123 | -0.301 (inactive) | -0.548 (inactive) | -0.0767 (inactive) | -0.0564 (inactive) | -0.0007 | -0.0762 | 0.0755 | -0.497 | 0.466 |
| O=C1C=C[C@@H](O)[C@@H]2[C@@H]3C(=O)N(Cc4ccccc4)C(=O)[C@@H]3CC[C@@H]12 | -0.0088 | -0.122 (inactive) | -0.158 (inactive) | -0.566 (inactive) | -0.768 (inactive) | 0.222 | -0.128 | 0.418 | 0.376 | 0.632 |
| O=C1[C@H]2CCn3c(=O)n(Cc4cc5c(cc4Cl)OCO5)c(=O)n3[C@H]2[C@H](O)[C@@H]2O[C@H]12 | -0.509 | -0.926 (inactive) | 0.529 (inactive) | -0.925 (inactive) | -0.0963 (inactive) | -0.0064 | -0.215 | -0.22 | -0.343 | 0.853 |
| CCOC(=O)[C@H](CC(C)C)NC(=O)CCC1CC(OC(=O)NCCc2ccc(F)cc2)CC2(CCCC(COC(=O)NCc3cccc(C(F)(F)F)c3)O2)O1 (stereo not given in full) | 0.0465 | 0.215 (inactive) | 0.074 (inactive) | -0.437 (inactive) | 0.257 (inactive) | 0.0808 | -0.0762 | 0.0857 | 0.147 | 0.909 |
| CC(C)=CCCC(C)=CCON=C1C[C@@H](O)[C@@H](O)[C@@H]2[C@@H]3C(=O)N([C@@H](C)c4ccccc4)C(=O)[C@@H]3CC[C@@H]12 | 0.143 | -1.19 (inactive) | 0.491 (inactive) | -0.834 (inactive) | -0.541 (inactive) | 0.242 | -0.121 | 0.337 | 1.09 | 0.672 |
| CCOC(=O)[C@H](Cc1ccccc1)NC(=O)CCC1CC(OC(=O)NCc2cccc3ccccc23)CC2(CCCC(COC(=O)NCCOc3ccccc3)O2)O1 (stereo not given in full) | -0.0525 | -2.73 (inactive) | -1.35 (inactive) | -0.523 (inactive) | 0.57 (inactive) | 0.419 | 0.0667 | 0.0468 | 1.47 | 0.825 |
